The values that follow come from PubChem BioAssay (Tox21).

Results filed as inconclusive are left out. A call without a number means that no potency is given here. Values without a mark were called inactive. Active and inactive are the calls of the source. Calls come from the whole dose curve; as a rule, active = well fitted cell-killing curve with a large enough effect in the repeat runs; inconclusive = weak or mixed curves, or effect the other way; inactive = flat fitted curve, though single readings scatter.

This assay in a line: qHTS RealTime-Glo MT Cell Viability Assay in HEK293 cells - 8 hour (AID 1224887). Note: top concentration of the series differs between compounds; nearly all actives have a fitted effect of over 50% in size. The conditions noted are these: RealTime-Glo luminescence; series mostly up to 76.8 µM; activity change, negative = cytotoxicity: at the top concentration. The text has this: U.S. Tox21 Program National Center for Advancing Translational Sciences [NCATS] NIH Chemical Genomics Center [NCGC] U.S. Environmental Protection Agency [EPA] National Institutes of Environmental Health Sciences [NIEHS] National Toxicology Program [NTP] U.S. Food and Drug Administration [FDA] Tox21 Assay Overview: Measure of cell viability is critical in the cell-base assay. Analysis of cell viability is necessary for the characterization of cell responses to cytotoxic drugs and environmental stress. A RealTime-Glo MT Cell Viability Assay to monitor cell viability in real time of continues cell culture during 40 hours of compound treatment was used to screen Tox21 10K library compounds in Hek293 cells. The RealTime-Glo MT Cell Viability Assay is a nonlytic, homogeneous, bioluminescent method to measure cell viability in real time using a simple, plate-based method. The assay involves adding NanoLuc luciferase and a cell-permeant prosubstrate to cells in culture. Viable cells reduce the proprietary prosubstrate to generate a substrate for NanoLuc luciferase. This substrate diffuses from cells into the surrounding culture medium, where it is rapidly used by the NanoLuc Enzyme to produce a luminescent signal. The signal correlates with the number of viable cells, making the assay well suited for cytotoxicity studies.
Tox21 Assay Protocol Summary: The mixture of Hek293 cell suspension and reagents were dispensed at 600cells/6 ul/well in 1536-well tissue culture treated black solid bottom plates using a Multidrop dispenser. After the assay plates were incubated at a 37 C/5% CO2 incubator for 5 hours, 23 nL of compounds dissolved in DMSO, positive and negative controls was transferred to the assay plate by a pintool work station. The plates were incubated at 37 C for 40 hours. The luminescence intensity were measured at 0h, 8h, 16h, 24h, 32h and 40h time points using ViewLux plate reader during compound treatment.
(qHTS replaces the single test concentration by a dilution series.)
`O=C(O)CC(C(=O)O)C(CC(=O)O)C(=O)O` (stereo not given): the Potency result is “inactive”.

Regarding `CCC(O)OC(O)CC` (stereo not given), the Potency result was “inactive”.

In the case of `CN(C)CCCN`, the Potency result was “inactive”.

Consider `COc1ccc2cc([C@H](C)C(=O)O)ccc2c1`, for which the Potency result is “inactive”.

Regarding `CC(O)COCC(C)O` (stereo not given), the Potency entry was “inactive”.

Take `c1ccc2scnc2c1`: the Potency result was “inactive”.

In the case of `CCCCCCCCCCCCS`, the Potency entry is “inactive”.

Turning to `CN(C)CCC(c1ccc(Cl)cc1)c1ccccn1` (stereo not given), the Potency result was “inactive”.

Turning to `CCOC(=O)NNc1nncc2ccccc12`, the Potency entry is “inactive”.

As to `CC[C@H](C)C(=O)O[C@H]1C[C@@H](C)C=C2C=C[C@H](C)[C@H](CC[C@@H]3C[C@@H](O)CC(=O)O3)[C@H]21`, the Potency entry was “inactive”.

As to `O=C(O)c1ccc(C(=O)O)cc1`, the Potency result is “inactive”.

Consider `CC1=CC(=O)NS(=O)(=O)O1`, for which the Potency entry was “inactive”.

As to `CC(C)c1ccc(S(=O)(=O)O)cc1`, the Potency entry was “inactive”.

Consider `CCCCN(CCCC)CCCC`, for which the Potency result is “inactive”.

As to `O=C(O)c1cc(C(=O)O)cc(S(=O)(=O)O)c1`, the Potency result was “inactive”.

For the compound `CC(=O)CC(=O)Nc1ccccc1`, the Potency entry is “inactive”.

For the compound `O=C(O)c1cc(=O)c2c(OCC(O)COc3cccc4oc(C(=O)O)cc(=O)c34)cccc2o1`, the Potency result is “inactive”.

For `COc1cc(Cc2cnc(N)nc2N)cc(OC)c1OC`, the Potency result was “inactive”.

With `CCc1cccc(C)c1N`, the Potency result is “inactive”.

For `OCCOCCOCCO`, the Potency entry was “inactive”.

As to `Nc1ccccc1[N+](=O)[O-]`, the Potency result was “inactive”.

Take `c1c[nH]cn1`: the Potency entry is “inactive”.

Regarding `O=C(O)c1ccccc1C(c1ccc(O)cc1)c1ccc(O)cc1`, the Potency entry is “inactive”.

Regarding `Cc1ccc(N(C)C)cc1`, the Potency entry is “inactive”.

As for `CN(C)CCC(c1ccccc1)c1ccccn1` (stereo not given), the Potency result is “inactive”.

Regarding `O=C(CC(C(=O)OC1CCCCC1)S(=O)(=O)O)OC1CCCCC1` (stereo not given), the Potency entry is “inactive”.

Take `COc1ccc(NC(C)=O)cc1N`: the Potency result is “inactive”.

`CC1=C(C)S(=O)(=O)CCS1(=O)=O`: the “activity change, negative = cytotoxicity” value is 9.78%.

Take `CC(C)(N)CO`: the Potency entry is “inactive”.

`O=S(=O)(O)c1ccc2ccccc2c1`: the Potency result is “inactive”.

As for `Cc1ccc2oc(=O)ccc2c1`, the Potency entry was “inactive”.

As to `CCCCCCCCC/C=C/CC1CC(=O)OC1=O` (stereo not given), the Potency entry is “inactive”.

Consider `CCCCCCOCCO`, for which the Potency result is “inactive”.

On to `C#CCN(C)Cc1ccccc1`, for which the Potency result was “inactive”.

Turning to `CCc1ccc(CCOc2ccc(CC3SC(=O)NC3=O)cc2)nc1` (stereo not given), the Potency entry was “inactive”.

For `CC1CCC(C(C)C)C(O)C1` (stereo not given), the Potency entry is “inactive”.

On to `CCCCC(CC)COC(=O)CCCCC(=O)OCC(CC)CCCC` (stereo not given), for which the Potency result was “inactive”.

`c1ccc2c(c1)ccc1ccccc12`: the “activity change, negative = cytotoxicity” value was -4.32%.

Turning to `C=CCNC(N)=S`, the Potency result was “inactive”.

For the compound `C=CCOC(=O)c1ccccc1C(=O)OCC=C`, the “activity change, negative = cytotoxicity” value was 0.54%.
